From PubChem BioAssay come the findings set out here.

“And” between values parts separate entries of the source, which are not always exact repeats. Identical values can stand only once. The source made the active and inactive calls. Unless noted, no rule for the calls is given here.

Experiment [1] in a line: anti-His antibody binders, primary screen, artefact control for SMM control protein annotation, biochemical, small-molecule microarray, 635 nm fluorescence (AID 1128).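 Also: score merges feature fluorescence with signal-to-noise for each printed compound spot.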 As to conditions: anti-His Alexa647 antibody binding, higher = more signal.
Experiment [2] concerns Human papillomavirus type 1a E7 protein (residues 1-88). The experiment can be described thus: HPV1a E7 small-molecule binders, primary screen, biochemical, small-molecule microarray, residues 1-88, 635 nm (AID 1129). As to conditions: small-molecule microarray binding, fluorescence 635 nm; higher = more signal.
Experiment [3] has as its target Focal adhesion kinase 1 (Homo sapiens) (UniProt Q05397). The experiment can be described thus: small-molecule microarray binders of FAK, primary screen, biochemical, 635/667 nm fluorescence, BSA, DTT (AID 1130).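 Also: composite of spot emission at 667 nm and signal to noise over triplicate slides.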 As to conditions: PTK2 binding, 635 nm fluorescence, higher = more signal.
Experiment [4] relates to Fibrinogen (Alexa647-labelled). The experiment in a line: fibrinogen binders on compound microarrays, profiling panel, artefact control for SMM control-protein annotation, biochemical, small-molecule microarray, 635/667 nm fluorescence (AID 1131).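 Also: z-score merges 667 nm fluorescence with per-spot signal-to-noise over triplicate slides.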 As to conditions: fibrinogen-A647 binding fluorescence, higher = more signal.
Experiment [5] has as its target Follistatin (Homo sapiens) (UniProt P19883). The experiment in a line: follistatin binders on small-molecule microarrays, primary screen, biochemical, small-molecule microarray, 635/667 nm fluorescence (AID 1132). As to conditions: FST binding, 635 nm fluorescence, higher = more signal.
Experiment [6] deals with Fibroblast growth factor 2 (Homo sapiens) (UniProt P09038). The experiment in a line: FGF2 binders on small-molecule microarrays, primary screen, biochemical, small-molecule microarray, 635/667 nm fluorescence (AID 1133). As to conditions: small-molecule microarray binding, FGF2, fluorescence 635/667; higher = more signal.
Experiment [7] in a line: mitochondrial membrane potential change in A549 cells, profiling panel, cell-based, JC-1 fluorescence, basal, 24 h, 100 nL (AID 1138).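 Also: A549 lung adenocarcinoma cells under basal conditions with no added stimulus; test concentration not given here.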 As to conditions: higher = more signal.
Another experiment has as its system Lefty1. The experiment in a line: Lefty1 binders on small-molecule microarrays, primary screen, biochemical, small-molecule microarray, 635/667 nm fluorescence (AID 1139). As to conditions: small-molecule microarray binding, fluorescence 635/667; higher = more signal.
Experiment [8] has as its system wheat germ agglutinin (Triticum aestivum), Alexa647-labelled. The experiment can be described thus: wheat germ agglutinin binders on compound microarrays, profiling panel, artefact control for SMM control-protein annotation, biochemical, small-molecule microarray, 635/667 nm fluorescence (AID 1140).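 Also: score merges 667 nm feature emission with signal to noise over triplicate slides.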 As to conditions: WGA-A647 binding, 635 nm fluorescence, higher = more signal.

In experiment [9] the target is Luciferin 4-monooxygenase (Photinus pyralis) (UniProt P08659). The experiment can be described thus: firefly luciferase enzyme inhibitors, primary screen, biochemical, luminescence, purified enzyme, 2006 set (AID 1141).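 Also: cell-free assay with purified firefly luciferase at 100 ng per well in PBS; test concentration not given here.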 As to conditions: SteadyGlo luminescence, 30 min, higher = more signal, called active from +8 up or from −8 down.
The test system of experiment [10] is Wnt5a (protein binding on small-molecule microarray). The experiment can be described thus: Wnt5a binders on small-molecule microarray, primary screen, biophysical, 635/667 nm fluorescence (AID 1142).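 Also: fluorescence read at 667 nm with signal to noise per printed feature.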 As to conditions: 635 nm fluorescence, higher = more signal.
Experiment [11] is described as follows: cell viability in Huh7 cells, primary screen, cytotoxicity control for HCV replication inhibitor project, CellTiter-Glo luminescence, basal, 48 h (AID 1143).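 Also: Huh7 hepatoma cells carrying a hepatitis C replication reporter with no stimulus; test concentration not given here.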 As to conditions: Huh7 HCV replicon, higher = more signal, called active from +8 up or from −8 down. In general terms: In ATP-based viability assays light output follows the ATP content of the culture.
Experiment [12] can be described thus: P. aeruginosa biofilm formation inhibitors, primary screen, PAO1 strain, BacTiter-Glo luminescence, LB-PBS (AID 1144). As to conditions: 12 h, higher = more signal.
A short description of experiment [13]: CREB reporter modulators without forskolin, primary screen, cell-based, PC12, CRE-LacZ reporter, unstimulated (AID 1145). As to conditions: no forskolin, luminescence, 4.5 h, higher = more signal, called active from +8 up or from −8 down.
Experiment [14] can be described thus: CREB reporter modulators under forskolin, primary screen, cell-based, PC12, CRE-LacZ reporter, forskolin-stimulated (AID 1146).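 Also: PC12 cells with 6xCRE LacZ reporter stimulated by forskolin 10 µM; beta-galactosidase reporter signal reflecting CREB driven transcription.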 As to conditions: luminescence, 4.5 h, higher = more signal, called active from +8 up or from −8 down.
Experiment [15] deals with Streptavidin (Streptomyces avidinii) (UniProt P22629). The experiment in a line: streptavidin binders on small-molecule microarray, primary screen, artefact control for SMM compound annotation, biophysical, 635/667 nm fluorescence (AID 1147).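 Also: signal reflects streptavidin binding to arrayed compounds as a control protein.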 As to conditions: streptavidin binding, higher = more signal.
The nature of experiment [16]: small-molecule binders of probe aInhba, primary screen, biochemical, small-molecule microarray, 635/667 nm fluorescence (AID 1148).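 Also: score merges 667nm spot fluorescence with signal-to-noise for antibody binding to printed compounds.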 As to conditions: higher = more signal.
The target in experiment [17] is Torsin-1A (Homo sapiens) (UniProt O14656). The experiment in a line: torsin A binders from cell lysate, primary screen, small-molecule microarray, wild-type, 635/667 nm (AID 1149). As to conditions: COS7 hTOR1A-WT lysate, 635 nm fluorescence, higher = more signal.
Experiment [18] has the same target. The experiment can be described thus: small-molecule binders of mutant TOR1A in lysate, primary screen, cell lysate, small-molecule microarray, COS7 lysate, 635/667 nm fluorescence (AID 1150).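 Also: score pools 667 nm emission and signal to noise measuring lysate protein binding.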 As to conditions: COS7 hTOR1A mutant lysate, 635 nm fluorescence, higher = more signal.
Experiment [19] concerns Sonic hedgehog protein (Shh). The experiment can be described thus: small-molecule binders of Shh protein, primary screen, biochemical, small-molecule microarray, 635/667 nm fluorescence (AID 1151).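 Also: Shh protein binding to compounds spotted on small-molecule microarray slides; score combines spot fluorescence intensity with signal-to-noise across triplicate slides.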 As to conditions: small-molecule microarray binding, 635 nm fluorescence; higher = more signal.

Sequence of Follistatin (Homo sapiens) (P19883 whole entry, looked up): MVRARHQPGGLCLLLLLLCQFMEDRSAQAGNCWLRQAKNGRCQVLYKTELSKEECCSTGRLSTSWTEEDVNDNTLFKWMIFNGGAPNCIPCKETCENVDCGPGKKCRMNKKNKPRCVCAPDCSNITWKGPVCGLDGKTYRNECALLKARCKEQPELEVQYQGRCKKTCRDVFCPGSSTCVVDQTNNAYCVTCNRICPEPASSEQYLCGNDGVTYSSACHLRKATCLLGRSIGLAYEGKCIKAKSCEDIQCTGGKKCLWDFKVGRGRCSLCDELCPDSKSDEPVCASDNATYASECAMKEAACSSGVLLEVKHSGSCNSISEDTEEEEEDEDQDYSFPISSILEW
Sequence of Focal adhesion kinase 1 (Homo sapiens) (Q05397 whole entry, looked up): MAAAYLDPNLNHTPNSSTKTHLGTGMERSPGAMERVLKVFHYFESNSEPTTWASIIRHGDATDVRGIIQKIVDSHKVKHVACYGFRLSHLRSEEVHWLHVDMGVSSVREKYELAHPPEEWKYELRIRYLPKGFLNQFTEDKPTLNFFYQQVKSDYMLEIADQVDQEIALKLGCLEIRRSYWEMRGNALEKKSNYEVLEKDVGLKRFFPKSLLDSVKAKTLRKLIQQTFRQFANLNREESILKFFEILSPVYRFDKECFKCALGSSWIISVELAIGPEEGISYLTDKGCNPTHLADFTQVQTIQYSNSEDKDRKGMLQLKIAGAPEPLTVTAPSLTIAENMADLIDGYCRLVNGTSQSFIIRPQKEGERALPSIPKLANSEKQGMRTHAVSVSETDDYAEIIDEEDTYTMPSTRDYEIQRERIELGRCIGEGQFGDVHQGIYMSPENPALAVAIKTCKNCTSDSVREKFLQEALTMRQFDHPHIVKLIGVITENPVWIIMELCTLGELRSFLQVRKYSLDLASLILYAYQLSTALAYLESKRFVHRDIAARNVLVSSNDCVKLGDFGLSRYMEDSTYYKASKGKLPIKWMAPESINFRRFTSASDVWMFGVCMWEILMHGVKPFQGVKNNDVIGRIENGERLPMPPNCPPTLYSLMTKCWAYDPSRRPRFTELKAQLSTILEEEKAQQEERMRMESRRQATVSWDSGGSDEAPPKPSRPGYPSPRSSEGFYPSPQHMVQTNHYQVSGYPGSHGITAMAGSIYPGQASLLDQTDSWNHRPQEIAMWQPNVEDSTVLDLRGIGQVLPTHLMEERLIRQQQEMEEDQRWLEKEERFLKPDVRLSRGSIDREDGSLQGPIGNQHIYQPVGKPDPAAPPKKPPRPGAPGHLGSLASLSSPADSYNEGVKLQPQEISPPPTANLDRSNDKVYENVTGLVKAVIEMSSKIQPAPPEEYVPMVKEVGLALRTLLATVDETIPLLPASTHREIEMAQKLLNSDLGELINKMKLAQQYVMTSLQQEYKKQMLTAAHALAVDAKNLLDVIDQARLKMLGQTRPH
Sequence of Luciferin 4-monooxygenase (Photinus pyralis) (P08659 whole entry, looked up): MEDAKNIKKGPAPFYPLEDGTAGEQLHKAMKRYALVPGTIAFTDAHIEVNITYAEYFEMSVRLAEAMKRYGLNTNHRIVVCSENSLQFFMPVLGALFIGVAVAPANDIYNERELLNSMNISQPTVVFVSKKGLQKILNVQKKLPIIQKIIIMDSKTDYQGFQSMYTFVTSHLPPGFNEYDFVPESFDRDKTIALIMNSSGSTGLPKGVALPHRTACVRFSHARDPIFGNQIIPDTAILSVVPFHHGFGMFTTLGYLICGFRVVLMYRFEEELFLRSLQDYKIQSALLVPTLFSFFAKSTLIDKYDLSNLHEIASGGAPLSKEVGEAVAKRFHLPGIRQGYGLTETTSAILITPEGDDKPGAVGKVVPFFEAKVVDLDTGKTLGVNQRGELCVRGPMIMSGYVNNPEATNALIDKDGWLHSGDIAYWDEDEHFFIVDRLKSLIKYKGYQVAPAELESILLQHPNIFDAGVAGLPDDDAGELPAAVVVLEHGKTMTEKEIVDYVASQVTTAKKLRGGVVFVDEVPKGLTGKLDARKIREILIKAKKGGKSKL
Sequence of Streptavidin (Streptomyces avidinii) (P22629 whole entry, looked up): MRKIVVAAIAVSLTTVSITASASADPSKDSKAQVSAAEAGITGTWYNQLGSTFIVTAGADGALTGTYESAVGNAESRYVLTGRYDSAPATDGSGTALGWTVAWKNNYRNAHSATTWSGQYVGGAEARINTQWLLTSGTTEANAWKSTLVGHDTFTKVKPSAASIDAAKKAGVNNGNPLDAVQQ
Sequence of Torsin-1A (Homo sapiens) (O14656 whole entry, looked up): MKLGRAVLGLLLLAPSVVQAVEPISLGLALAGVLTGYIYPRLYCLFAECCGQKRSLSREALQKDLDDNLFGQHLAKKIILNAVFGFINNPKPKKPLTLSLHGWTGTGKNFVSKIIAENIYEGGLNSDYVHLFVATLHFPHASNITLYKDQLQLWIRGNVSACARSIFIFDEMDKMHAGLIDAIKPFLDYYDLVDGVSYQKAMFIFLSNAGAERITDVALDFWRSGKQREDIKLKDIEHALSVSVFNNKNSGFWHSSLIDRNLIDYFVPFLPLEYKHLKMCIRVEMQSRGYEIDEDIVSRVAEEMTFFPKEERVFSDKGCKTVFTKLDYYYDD
Sequence of Fibroblast growth factor 2 (Homo sapiens) (P09038 whole entry, looked up): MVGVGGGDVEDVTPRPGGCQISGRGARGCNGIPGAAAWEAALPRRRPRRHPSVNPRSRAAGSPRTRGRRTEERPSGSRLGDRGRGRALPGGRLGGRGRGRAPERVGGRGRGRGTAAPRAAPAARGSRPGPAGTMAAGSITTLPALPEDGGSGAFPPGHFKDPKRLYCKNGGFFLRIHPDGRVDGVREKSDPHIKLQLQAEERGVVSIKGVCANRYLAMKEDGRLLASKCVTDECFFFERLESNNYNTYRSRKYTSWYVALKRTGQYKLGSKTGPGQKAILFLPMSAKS

Regarding `Cc1cc2c(nc1C)CCCN2CC(O)CN1CCCc2nc(-c3ccc(Br)cc3)ccc21` (stereo not given), the composite z-score in [1] was 1.48 and 2.06; in experiment [2] it was 1.15 and 1.16; in experiment [3], 1.08 and 1.26; in experiment [4] it was 0.887 and 0.695; in experiment [5], 1.27 and 1.29; in experiment [6] it was 0.953 and 0.871. In addition, the composite z-score in the experiment on Lefty1 is 1.34 and 0.844; in experiment [8], 1.15 and 1.36; in experiment [10] it was 0.573 and 1.08; in experiment [15], 1.4 and 1.8; in [16] it was 0.496 and 0.639; in the experiment with Torsin-1A (Homo sapiens) [17], 0.501 and 0.62. Besides, the composite z-score in the experiment with Torsin-1A (Homo sapiens) [18] was 0.797 and 0.251; in experiment [19], 1.13 and 1.11. The z-score in experiment [7] is -0.118 and 1.8; in [9] it was -0.104 (inactive) and -0.176 (inactive); in experiment [11], -0.721 (inactive) and -1.07 (inactive); in experiment [12] it was -0.0664 (inactive) and 0.806 (inactive); in [13] it was 0.0167 (inactive) and 0.382 (inactive); in [14] it was -0.362 (inactive) and -0.274 (inactive).
In the case of `COC(=O)C1=C(C)N(Cc2ccccc2)[C@]23O[C@](C(=O)OC)(C(=O)N2[C@@H]1c1ccccc1)[C@H]1C(=O)N(C)C(=O)[C@H]13`, the composite z-score in experiment [1] is 0.561 and 1.01; in experiment [2], 1.12 and 0.878; in experiment [3], -0.178 and -0.0654; in experiment [4], 0.938 and 0.0407; in experiment [5], 0.368 and 0.409; in experiment [6], 0.219 and 0.4. The composite z-score was 0.817 and 1.17 with Lefty1; 0.638 and 0.366 in experiment [8]; 0.0757 and 0.142 in experiment [10]; 0.412 and 0.0225 in [15]; -0.278 and -0.179 in experiment [16]; 0.314 and 0.263 with Torsin-1A (Homo sapiens) [17]. The composite z-score with Torsin-1A (Homo sapiens) [18] was 0.691 and 0.524; in [19], 0.548 and 0.736. The z-score is -0.993 and 1.4 in [7]; -0.576 (inactive) and -1.35 (inactive) in experiment [9]; -1.01 (inactive) and -1.34 (inactive) in [11]; 0.225 (inactive) in [12]; 3.17 (inactive) and 0.019 (inactive) in experiment [13]; -0.735 (inactive) and -1.7 (inactive) in experiment [14].
As to `C[C@@H](c1ccccc1)N1C(=O)[C@H]2[C@H]3[C@H](O)[C@H](O)CC(=O)[C@@H]3CC[C@H]2C1=O`, the composite z-score in experiment [1] was 0.338; in [2], 0.793; in experiment [3], 0.866; in experiment [4], 0.212; in experiment [5], 0.605; in [6], 1.08. In addition, the composite z-score was 1.64 in the experiment with Lefty1; 0.108 in experiment [8]; 0.314 in experiment [10]; 0.192 in experiment [15]; -0.0791 in experiment [16]; 0.712 in the experiment with Torsin-1A (Homo sapiens) [17]. In addition, the composite z-score was 0.113 with Torsin-1A (Homo sapiens) [18] and 1.04 in [19]. The z-score in experiment [7] is 0.792; in [9] it was -1.87 (inactive); in experiment [11], -0.961 (inactive); in [12], 0.00582 (inactive); in experiment [13], 1.25 (inactive); in [14], 0.488 (inactive).
Turning to `C=CC[C@@H](O)c1ccc(O)c(F)c1`, the composite z-score was -1.52 and -0.7 in [1]; -0.762 and -1.07 in experiment [2]; -0.0427 and -0.9 in experiment [3]; -0.755 and -1.22 in experiment [4]; -1.12 and -0.0709 in experiment [5]; -1.42 and -0.594 in experiment [6]. For the same molecule, the composite z-score is -1.9 and -0.344 in the experiment with Lefty1; 0.106 and -1.3 in experiment [8]; -0.54 and -0.38 in experiment [10]; -1.6 and -1.65 in [15]; -0.327 and -0.157 in experiment [16]; -1.73 and -0.874 with Torsin-1A (Homo sapiens) [17]. In addition, the composite z-score with Torsin-1A (Homo sapiens) [18] is 0.565 and -0.383; in experiment [19] it was -0.97 and 0.89. For the same molecule, the z-score in experiment [7] was -0.933 and 1.15; in experiment [9], -0.0615 (inactive) and -1.14 (inactive); in experiment [11], 0.504 (inactive) and -1.51 (inactive); in experiment [12], -0.222 (inactive); in [13], -0.403 (inactive) and 0.0632 (inactive); in [14] it was 0.347 (inactive) and -1.46 (inactive).
For `COC(=O)CC=C[C@@H](C)[C@@H](CO)NS(=O)(=O)c1ccc(C)cc1`, the composite z-score was 0.929 and 0.293 in experiment [1]; 0.298 and 0.512 in experiment [2]; 0.0223 and -0.111 in [3]; -0.223 and 0.225 in experiment [4]; 0.523 and 0.791 in [5]; 0.646 and 0.574 in experiment [6]. The composite z-score in the experiment on Lefty1 is 0.648 and 0.88; in [8] it was -0.22 and 0.117; in experiment [10], 0.234 and 0.125; in experiment [15], -0.183 and 0.469; in [16] it was -0.05 and 0.0248; with Torsin-1A (Homo sapiens) [17], 0.448 and 0.478. The composite z-score with Torsin-1A (Homo sapiens) [18] was 0.32 and 1.08; in experiment [19] it was 0.759 and 1.44. The z-score in experiment [7] was -0.145 and 0.884; in experiment [9] it was 0.0494 (inactive) and -0.803 (inactive); in [11], 0.577 (inactive) and -0.18 (inactive); in experiment [12], 0.773 (inactive) and -0.379 (inactive); in experiment [13], 1.1 (inactive) and 0.288 (inactive); in experiment [14], -0.196 (inactive) and -0.693 (inactive).
Consider `COC(=O)C1=C(C)N(Cc2ccccc2)[C@]23O[C@](C(=O)OC)(C(=O)N2[C@@H]1c1ccccc1)[C@@H](c1ccccc1)[C@@H]3C(=O)c1ccccc1`, for which the composite z-score in experiment [1] was -0.148 and -0.112; in experiment [2], 0.771 and 0.0338; in experiment [3], -0.0865 and -0.11; in experiment [4], 0.502 and -0.435; in experiment [5], -0.0105 and 0.958; in experiment [6], 0.416 and 0.847. Further, the composite z-score is 0.0005 and 0.36 in the experiment with Lefty1; 0.516 and -0.17 in experiment [8]; 0.216 and 0.0881 in [10]; 0.454 and 0.377 in [15]; -0.0736 and -0.119 in [16]; 0.388 and 0.241 with Torsin-1A (Homo sapiens) [17]. Further, the composite z-score in the experiment with Torsin-1A (Homo sapiens) [18] was 0.392 and 0.308; in experiment [19], 0.229 and 0.599. In addition, the z-score in experiment [7] is 0.914 and 0.835; in [9], -0.917 (inactive) and -0.717 (inactive); in experiment [11] it was -3.24 (inactive) and 0.14 (inactive); in experiment [12], -0.137 (inactive); in experiment [13] it was 0.751 (inactive) and 0.29 (inactive); in [14] it was -1.08 (inactive) and -0.186 (inactive).
